Assay outcomes as filed in PubChem.
MEP2-GFP yeast = yeast TOR pathway MEP2-GFP modulation. AID 2016. GFP response vs DMSO, % at 10 µM. S. cerevisiae MEP2-GFP strain, flow cytometry GFP, 3 h; 100% = DMSO control level. actives 0.51% (n = 330,000);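 active means GFP response versus DMSO above a set limit, roughly screen mean plus 3 SD, cut at about 180% in these data; inconclusive means fewer than 70 cells counted for a yeast strain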;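 further: median GFP fluorescence of the barcode-gated MEP2-GFP cells per well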
AGP1 TOR yeast = modulators of TOR pathway AGP1-GFP in S. cerevisiae | S. cerevisiae AGP1-GFP multiplex flow cytometry, 3 h; GFP as percent of DMSO wells | GFP response vs DMSO, % at 10 µM | actives 0.02% (n = 320,000) | AID 2066;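 active means GFP response relative to DMSO above a set limit, near screen average plus 3 SD, cut at about 150% in these data; inconclusive means fewer than 70 cells counted for the yeast strain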;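 further: median GFP channel fluorescence of the gated AGP1 strain per well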
LAP4 TOR yeast = yeast TOR pathway LAP4-GFP modulation | S. cerevisiae LAP4-GFP multiplex, flow cytometry GFP, 3 h; median GFP as percent of DMSO wells | actives 0.34% (n = 320,000) | AID 2023 | GFP response vs DMSO, % at 10 µM;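 active means GFP response vs DMSO above a set limit, about the screen mean plus 3 SD, cut at about 150% in these data; inconclusive means under 70 cell events counted for the yeast strain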
RPL19A TOR yeast = yeast TOR pathway RPL19A-GFP modulation | S. cerevisiae RPL19A-GFP strain, flow cytometry, 3 h; active compounds read low | percent response vs DMSO, % at 10 µM | actives 0.3% (n = 330,000) | AID 2025;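 active means percent response vs DMSO below 50%; inconclusive means fewer than 70 events counted for the yeast strain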;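 further: median channel GFP fluorescence of the barcoded RPL19A-GFP strain; ratio of sample median GFP to plate DMSO average so 100% = DMSO; lower means less RPL19A-GFP as with rapamycin TOR inhibition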
CIT2-GFP yeast = alters CIT2-GFP fluorescence in TOR pathway yeast screen; S. cerevisiae CIT2-GFP strain, flow cytometry, 3 h; 100 means same as DMSO wells; GFP response vs DMSO, % at 10 µM; actives 0.065% (n = 320,000); AID 2029;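 active means GFP response relative to DMSO above a set limit, near the screen mean plus 3 SD, cut at about 150% in these data; inconclusive means Fewer than 70 cells measured for a yeast strain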;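 further: ratio of well median GFP fluorescence to mean of DMSO wells on the plate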
* marks the source's active call; other numbers are inactive results; ? = inconclusive; / = not tested or not shown; [ ] = another dose, or the depositor's remark. An excerpt weighted towards active compounds, which were near 0.93% of everything screened.

SMILES	MEP2-GFP yeast	AGP1 TOR yeast	LAP4 TOR yeast	RPL19A TOR yeast	CIT2-GFP yeast
COc1ccc(CCNC2CC(=O)N(CCc3ccccc3)C2=O)cc1 (stereo unspecified)	102.3	105.2	95.4	99.6	99.2
Cc1ccc(S(=O)(=O)CC(=O)Nc2ccccn2)cc1	233.4*[may fluoresce violet]	?	83.8	28.5*[may fluoresce violet]	?
Cc1ccc(N=C2NC(=O)CS2)cc1	103.1	107.5	105.3	99.9	98.3
CCc1ccc(/C=C2\Oc3c(ccc(O)c3CN3CCN(CCO)CC3)C2=O)cc1	192.4*[may fluoresce violet]	20.1	96.5	45.5*[may fluoresce violet]	?
CCOC(=O)C1=C(Cc2ccc(C)cc2)C(=O)c2ccccc2C1=O	112.7	81.1	167.9*	100.8	82.9
CCOC(=O)N/N=C/c1cc(C)n(-c2cccc3ccccc23)c1C	143.9	99.4	102.8	102.9	102.4
CCCc1cc(NCCN(C)C)n2c(nc3ccccc32)c1C#N	99.4	98.6	92.2	97.6	90.7
Cn1cccc1Cc1nnc(SCC(=O)N2CCc3ccccc32)n1CCc1ccccc1	109.1	103.7	103.8	101.7	102.9
COc1ccc(C(=O)Nc2ccc(C(=O)N3CCCCC3)cc2)cc1OC	354.7*[may fluoresce violet]	16.4	83.0	50.3	?
C=CCNC(=O)c1onc(CS(=O)(=O)c2cc(C)cc(C)c2)c1C(=O)NCC=C	98.6	97.7	103.5	107.5	93.6
N=C(N)SCc1nc2ccccn2c1Br	104.9	101.3	99.0	103.9	103.5
CCCCOc1cccc(/C=C(\C#N)C(=O)NC2CC2)c1	100.4	83.2	174.8*	97.6	120.4
CC(OC(=O)c1ccccc1CCc1ccccc1)C(N)=O (stereo unspecified)	373.3*[may fluoresce violet]	?	77.8	22.0*[may fluoresce violet]	?
O=C(OCC(=O)N1CCOCC1)c1ccccc1OCc1ccccc1Cl	107.2	107.5	104.5	100.6	109.0
Cc1c(/C=N/Nc2ccc(C(=O)O)cc2)c2ccccc2n1C	103.5	88.4	159.3*	95.9	82.2
N#C/C(=C/c1ccc(N2CCOCC2)o1)c1ccc(Br)cc1	112.6	100.2	167.4*	100.1	101.9
COc1ccc(CCC(=O)NNC(=O)Nc2ccc(C(C)=O)cc2)cc1	102.2	93.3	67.8	105.5	86.6
O=C(Cn1cccc1C(=O)c1ccccc1)NCCCc1ccccc1	88.3	93.4	94.8	88.9	90.8
CS(=O)(=O)N1c2ccccc2[C@@]2(Br)C[C@H]3C(=O)N[C@@H](Cc4ccccc4)C(=O)N3[C@@H]12	99.8	95.3	109.3	103.3	98.4
COc1ccc(Cl)cc1NS(=O)(=O)c1ccc(OC)c(OC)c1	208.7*[may fluoresce violet]	?	101.1	19.5*[may fluoresce violet]	?
CCOc1ccc(NC(=O)N(C2CCCCC2)C(C)c2cccnc2)cc1 (stereo unspecified)	105.8	102.9	105.5	101.5	110.1
Cn1c(=O)c2ccccc2n(Cc2cccc(F)c2)c1=O	178.6*	94.8	100.4	97.8	90.8
CN(CC(=O)Nc1ccccc1Br)C(=O)CN(C)C1CCCCC1	96.4	101.2	94.2	99.9	89.7
Cc1oc2cc3c(C(=O)N4CCCCC4)c(C)oc3cc2c1C(=O)N1CCCCC1	258.8*[may fluoresce violet]	?	87.9	46.4*[may fluoresce violet]	?
COc1ccc(OCC(O)CNC(=O)/C=C/c2cccc([N+](=O)[O-])c2)cc1 (stereo unspecified)	176.8*	23.2	96.8	86.9	104.0
SMILES	MEP2-GFP yeast	AGP1 TOR yeast	LAP4 TOR yeast	RPL19A TOR yeast	CIT2-GFP yeast
C=CCCC(=O)N1CCC(n2nccc2NC(=O)c2ccc(OC)cc2)CC1	124.3	?	78.8	30.9*[may fluoresce violet]	?
O=C(NCCc1ccccc1)c1cnc2n(c1=O)CCS2	108.1	100.8	96.1	98.8	112.0
CCNC(=O)C(C)Sc1ccc(Cl)cc1 (stereo unspecified)	351.4*[may fluoresce violet]	?	87.8	48.4*[may fluoresce violet]	?
CCCCCCc1cc2cc(S(=O)(=O)c3ccc(F)cc3)c(=O)oc2cc1O	212.3*[may fluoresce violet]	15.8	91.2	72.1	?
CCOC(=O)C1CCCN(c2c(C(=O)c3ccccc3)cnc3ccccc23)C1 (stereo unspecified)	194.9*	104.2	127.7	111.9	189.6*
CN(C)/C=C1/Sc2ccccc2C1=O	95.4	101.2	103.0	102.2	98.5
Cn1nc(C(F)(F)F)c(C(=O)Nc2ccc(Cl)cc2)c1Cl	352.9*[may fluoresce violet]	18.4	72.0	23.1*[may fluoresce violet]	?
Brc1ccc(-c2ccc(/C=N/Nc3nc4ccccc4[nH]3)o2)cc1	114.9	?	93.4	38.6*[may fluoresce violet]	?
CC(=O)c1c(C)oc2ccc(NS(=O)(=O)c3ccc(F)cc3C)cc12	103.5	98.6	86.2	101.9	107.4
